The list is not random: actives were taken first. Their share in the collection is about 6.5%.
MARV entry inh – Marburg virus entry inhibition; Marburg virus pseudotyped entry inhibition, cell reporter; Potency, µM (doses to about 37.8 µM), for inactives: top-dose activity change, negative = inhibition, actives largely listed as inhibitors; hit rate 1.8% among 300,000; AID 540276; calls by dose curve; tested in HEK293 cells; note: potency is the fitted concentration of half-maximal effect
VACV Venus inh – vaccinia inhibition (Venus reporter); Vaccinia virus Venus reporter expression, fluorescence; Potency, µM (titrated, usually from 36.5 µM), for the others: at the highest dose activity change, negative = inhibition, most hits filed as inhibitors; hit rate 0.46% among 330,000; calls by dose curve; tested in A549 cells; note: potency is the fitted concentration of half-maximal effect; nearly all actives have a fitted effect of over 30% in size
LASV entry inh – blocks Lassa virus binding to or entry into cells | AID 540256 | hit rate 1.2% among 300,000 | Lassa virus pseudotype entry inhibition, cell reporter | Potency, µM (top dose mostly 37.9 µM), for the others: at the top dose activity change, negative = inhibition, hits mostly inhibitors; calls by dose curve; tested in HEK293 cells; note: potency is the fitted concentration of half-maximal effect; nearly all actives have a fitted effect of over 50% in size
Vaccinia mCherry – inhibitors of vaccinia virus infection (mCherry reporter signal) | Vaccinia virus mCherry reporter infection, fluorescence | Potency, µM (doses to about 36.5 µM), inactives show at the highest dose activity change, negative = inhibition, hits mostly inhibitors | hit rate 0.63% among 310,000; calls by dose curve; tested in A549 cells; note: potency is the fitted concentration of half-maximal effect; nearly all actives have a fitted effect of over 35% in size
HCMV inh – blocks human cytomegalovirus replication; HFF cells, HCMV-luciferase reporter, 72 h; hits give low values; activity change, negative = inhibition, % at 57.5 µM; hit rate 4.5% among 410,000; AID 1259415; in the data active = activity change below about -60%; inconclusive = no clear call, values can overlap the other calls; inactive = above about -39%
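Human foreskin fibroblasts infected with luciferase-reporter HCMV at MOI 1 PFU/cell, compounds at two doses. Luciferase measured 72 h post infection; normalized to buffer-only basal and Salinomycin (10uM) controls.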
FMDV inh – antivirals against foot and mouth disease virus. Potency, µM (series often up to 57.9 µM), for the others: at the top dose activity change, negative = inhibition, usual class: inhibitors. FMDV antiviral cell-based qHTS. AID 1159524. hit rate 1.2% among 410,000; calls by dose curve; tested in HEK293T cells; note: read-out not given here; potency is the fitted concentration of half-maximal effect; nearly all actives have a fitted effect of over 45% in size
Starred values were filed as active, the others as inactive; i = inactive; u = inconclusive; x = no result shown; ! = not confirmed by another sample; [ ] = dose if it differs, or a comment. % is set by controls: 0 for no effect and ±100 for the full control effect.

SMILES	MARV entry inh	VACV Venus inh	LASV entry inh	Vaccinia mCherry	HCMV inh	FMDV inh
Cc1nc2ccccc2n1CCc1nc2c3ccccc3nc(SCC(=O)Nc3cccc(C(F)(F)F)c3)n2n1	x	u	-5%[46.1 µM]	-17%	-61*	0%
COc1c(C)cc(S(=O)(=O)NCCc2c(C)[nH]c3ccccc23)c(C)c1C	-12%[46.1 µM]	-9%	u	-11%	26	67%
O=C(C[n+]1ccc(-c2cc(C(=O)Nc3cccc(C(F)(F)F)c3)c3ccccc3n2)cc1)c1cccc([N+](=O)[O-])c1	u	2%	-24%[46.1 µM]	-26%	-66*	u
COc1ccc(CCNC(=S)Nc2ccc(OC)cc2)cc1	-22%	x	1%	x	-66*	-6%
COC(=O)c1cc(Br)c(=O)n(CCc2ccccc2)c1	16%	-6%	-1%	x	-103*	-15%
O=C(Cn1ncc2c3ccccc3n(Cc3ccccc3F)c2c1=O)NCCc1ccc(Cl)cc1	-2%[46.1 µM]	-23%	18%[46.1 µM]	-12%	23	15%
Cc1cccc(NC(=O)c2ccc(Cn3nc(N4CCN(c5ccccc5)CC4)ccc3=O)o2)c1C	x	-19%	-15%[46.1 µM]	-24%	-72*	-24%
CC1CCCC(NC(=O)CSc2ccc(F)cc2)C1C (configuration not stated)	9%	x	u	x	12	10%
CN(C)CCCN(Cc1ccccc1)C(=S)Nc1ccc(SC(F)F)cc1	x	x	x	x	u	-4%
Cc1cccc(NC(=O)CSc2ccc(-c3sc(-c4ccccc4)nc3C)nn2)c1C	x	-14%	-1%[46.1 µM]	-19%	-11	14%
CCCn1c2c(c(=N)c3c1CCC3)CCC2	u	-25%	-7%	-11%	-74*	u
O=C1Nc2ccc(I)cc2/C1=C/c1cc(Br)c(O)c(Br)c1	u	-12%	0%	i	x	-19%
COc1ccc2nc(N=Nc3ccc(N(C)C)cc3)sc2c1	u	-14%	u	-13%	25	13µM*
O=S(=O)(c1cc(F)ccc1F)N1CCN(c2ncnc3ccccc23)CC1	x	x	x	x	u	10µM*
CC12CN(NC(=O)c3ccccc3F)C3(C#N)CC1CCC23C (configuration not stated)	8%[46.1 µM]	-18%	-7%	-25%	-75*	3%
CN(C)CCNc1cc(-c2ccncc2)nc2ccccc12	6.3µM*	-22%	-12%[46.1 µM]	i	34	6%
O=C1c2cccc(O)c2C(=O)c2c(O)cc(CO)cc21	x	27%	x	32%	x	-15%
O=C(c1cc2c(ccc3ccccc32)oc1=O)N1CCCC1	14%	-6%	6%	-6%	-90*	24%
Cc1c(CN2CCC(CO)(Cc3cccc(C(F)(F)F)c3)CC2)c2ccccc2n1C	u	u	u	u	-99*	-26%
CCC(C)Sc1cc(-c2nc3ccccn3c2NC2CCCCC2)ccc1OC (configuration not stated)	x	u	x	u	-88*!	u
CCOC(=O)OC[C@H]1O[C@H](c2ccc(C(C)=O)cc2)C=C[C@@H]1Oc1ccc(-c2ccccc2)cc1	3%[14.2 µM]	x	x	x	x	x
COC(=O)c1ccc(NC(=O)NC(C)c2c(-n3cccc3)sc(C)c2C)cc1 (configuration not stated)	-16%[46.1 µM]	-13%	x	-15%	-38	13%
Cc1ccc(Cl)cc1N(C)C(=O)c1sc2nc3n(c(=O)c2c1C)CCCC3	x	-19%	-1%[46.1 µM]	-15%	-30	-22%
O=S(=O)(c1ccc(F)cc1)N1CCc2ccccc21	x	x	x	x	-34	-21%
COc1cccc(Cl)c1NC(=O)N1CCN(c2cc(C)nc3ccccc23)CC1	u	u	u	-24%	-80*	u
O=C1NN(c2ccccc2)C(=O)/C1=C/c1ccc(-c2ccc(C(=O)O)cc2)o1	x	x	x	x	8	3%
ClC(Cl)c1nnc(-c2ccccc2)c(-c2c[nH]c3ccccc23)n1	u	u	-3%	u	-86*	-20%
Cc1ccc(S(=O)(=O)Nc2cc(C)c(O)cc2C)cc1	u	-19%	-13%[46.1 µM]	-18%	-76*	-3%

Screens (PubChem)
